According to the supplement of paper PMC12067093, “Discovery and optimisation of a covalent ligand for TRIM25 and its application to targeted protein ubiquitination” (Chemical Science, 2025):
The full data set covers some 21,000 targets. This sample favours those with the largest changes.

Compound: Cc1cc(ccc1-c1ccccc1)C(=O)N1CCCN(CC1)C(=O)CCl [compound 10]
Test: probe-labelled cysteine peptide fold change vs DMSO (competition) (log2 fold change); higher = less target engagement (more negative = stronger competition)
Conditions: THP-1, incubation time: 4 h
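Also: competitive profiling in live THP-1 cells: cysteine peptides tagged with an iodoacetamide desthiobiotin (IA-DTB) probe, intensity after compound treatment relative to DMSO-treated cells.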

## DGLUCY_Q7Z3D6_265_APPGCLTPER (UniProt Q7Z3D6)
10 µM
  probe-labelled cysteine peptide fold change: -0.239
50 µM
  probe-labelled cysteine peptide fold change: -0.427

## DMXL2_Q8TDJ6_1897_VGCPVLALEVLSK (UniProt Q8TDJ6)
10 µM
  probe-labelled cysteine peptide fold change: 0.0214
50 µM
  probe-labelled cysteine peptide fold change: -0.0631

## DDAH2_O95865_220_AMAVLTDHPYASLTLPDDAAADCLFLRPGLPGVPPFLLHR (UniProt O95865)
Chain of UniProt O95865 (O95865 whole entry, looked up): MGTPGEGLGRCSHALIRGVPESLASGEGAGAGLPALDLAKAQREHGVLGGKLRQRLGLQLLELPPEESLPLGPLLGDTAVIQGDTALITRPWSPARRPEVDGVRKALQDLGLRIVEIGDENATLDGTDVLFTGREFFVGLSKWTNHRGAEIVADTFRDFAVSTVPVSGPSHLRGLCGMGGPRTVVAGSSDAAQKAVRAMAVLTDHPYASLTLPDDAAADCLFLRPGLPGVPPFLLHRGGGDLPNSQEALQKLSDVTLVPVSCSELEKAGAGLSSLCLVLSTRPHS
10 µM
  probe-labelled cysteine peptide fold change: 0.061
50 µM
  probe-labelled cysteine peptide fold change: 0.0115

## DECR1_Q16698_86_GMTTLLSSLGAQCVIASR (UniProt Q16698)
10 µM
  probe-labelled cysteine peptide fold change: 0.251
50 µM
  probe-labelled cysteine peptide fold change: 0.213

## CUL7_Q14999_952_CQQGGIDTR (UniProt Q14999)
10 µM
  probe-labelled cysteine peptide fold change: -0.417
50 µM
  probe-labelled cysteine peptide fold change: -0.0198

## DLEC1_Q9Y238_256_LEDSCR (UniProt Q9Y238)
Chain of UniProt Q9Y238 (Q9Y238 whole entry): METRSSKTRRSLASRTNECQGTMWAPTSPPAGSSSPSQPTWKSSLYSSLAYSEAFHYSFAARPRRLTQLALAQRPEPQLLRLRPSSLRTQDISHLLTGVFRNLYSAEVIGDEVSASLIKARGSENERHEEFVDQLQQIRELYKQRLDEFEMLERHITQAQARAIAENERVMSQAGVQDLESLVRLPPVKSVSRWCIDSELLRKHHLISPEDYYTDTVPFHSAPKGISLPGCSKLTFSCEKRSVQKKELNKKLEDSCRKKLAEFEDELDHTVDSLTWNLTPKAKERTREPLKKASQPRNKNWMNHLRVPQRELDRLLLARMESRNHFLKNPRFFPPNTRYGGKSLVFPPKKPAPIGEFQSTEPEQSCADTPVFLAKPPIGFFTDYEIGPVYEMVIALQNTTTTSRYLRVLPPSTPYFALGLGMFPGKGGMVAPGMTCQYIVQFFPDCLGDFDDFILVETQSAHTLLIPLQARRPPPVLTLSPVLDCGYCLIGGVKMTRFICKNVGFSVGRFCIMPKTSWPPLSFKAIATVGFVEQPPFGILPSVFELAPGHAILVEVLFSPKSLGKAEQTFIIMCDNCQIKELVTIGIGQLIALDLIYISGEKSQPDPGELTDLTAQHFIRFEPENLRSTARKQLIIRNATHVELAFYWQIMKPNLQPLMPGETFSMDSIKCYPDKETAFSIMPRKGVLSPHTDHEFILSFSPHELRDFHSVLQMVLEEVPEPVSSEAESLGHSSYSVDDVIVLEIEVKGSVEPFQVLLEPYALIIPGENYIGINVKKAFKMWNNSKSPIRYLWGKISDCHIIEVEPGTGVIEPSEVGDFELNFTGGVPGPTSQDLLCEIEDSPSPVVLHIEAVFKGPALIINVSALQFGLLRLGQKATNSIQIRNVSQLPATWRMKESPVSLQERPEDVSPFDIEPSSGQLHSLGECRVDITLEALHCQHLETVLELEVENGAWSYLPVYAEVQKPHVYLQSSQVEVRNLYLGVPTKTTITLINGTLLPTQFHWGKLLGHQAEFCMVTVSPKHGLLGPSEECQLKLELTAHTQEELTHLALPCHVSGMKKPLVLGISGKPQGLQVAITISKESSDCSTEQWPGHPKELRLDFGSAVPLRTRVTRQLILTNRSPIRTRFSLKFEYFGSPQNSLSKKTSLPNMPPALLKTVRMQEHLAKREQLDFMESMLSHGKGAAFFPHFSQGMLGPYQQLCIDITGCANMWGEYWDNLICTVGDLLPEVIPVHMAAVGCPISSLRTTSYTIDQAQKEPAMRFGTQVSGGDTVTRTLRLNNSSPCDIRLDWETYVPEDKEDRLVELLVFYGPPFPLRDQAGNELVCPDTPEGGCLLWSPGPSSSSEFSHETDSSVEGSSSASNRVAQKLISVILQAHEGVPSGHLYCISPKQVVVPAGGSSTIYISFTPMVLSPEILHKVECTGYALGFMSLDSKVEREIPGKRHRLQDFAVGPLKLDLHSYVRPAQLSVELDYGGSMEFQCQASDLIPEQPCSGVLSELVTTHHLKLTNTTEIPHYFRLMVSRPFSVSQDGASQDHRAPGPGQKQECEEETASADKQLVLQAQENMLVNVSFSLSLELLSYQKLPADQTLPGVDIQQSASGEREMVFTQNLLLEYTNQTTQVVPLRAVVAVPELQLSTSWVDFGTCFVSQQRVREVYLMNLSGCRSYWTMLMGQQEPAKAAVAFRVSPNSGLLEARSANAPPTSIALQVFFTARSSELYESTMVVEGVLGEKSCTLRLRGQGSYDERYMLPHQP
10 µM
  probe-labelled cysteine peptide fold change: 0.773
50 µM
  probe-labelled cysteine peptide fold change: 1.66

## DENND6A_Q8IWF6_130_VSLHCLLDQFDK (UniProt Q8IWF6)
10 µM
  probe-labelled cysteine peptide fold change: 0.295
50 µM
  probe-labelled cysteine peptide fold change: 1.1

## CPSF1_Q10570_1102_IELQEWEHVTCMK (UniProt Q10570)
10 µM
  probe-labelled cysteine peptide fold change: 0.0314
50 µM
  probe-labelled cysteine peptide fold change: -0.201

## DENND3_A2RUS2_1094_DTSTSFLAFQLLPEEEQLWAACAGR (UniProt A2RUS2)
Chain of UniProt A2RUS2 (A2RUS2 whole entry, looked up): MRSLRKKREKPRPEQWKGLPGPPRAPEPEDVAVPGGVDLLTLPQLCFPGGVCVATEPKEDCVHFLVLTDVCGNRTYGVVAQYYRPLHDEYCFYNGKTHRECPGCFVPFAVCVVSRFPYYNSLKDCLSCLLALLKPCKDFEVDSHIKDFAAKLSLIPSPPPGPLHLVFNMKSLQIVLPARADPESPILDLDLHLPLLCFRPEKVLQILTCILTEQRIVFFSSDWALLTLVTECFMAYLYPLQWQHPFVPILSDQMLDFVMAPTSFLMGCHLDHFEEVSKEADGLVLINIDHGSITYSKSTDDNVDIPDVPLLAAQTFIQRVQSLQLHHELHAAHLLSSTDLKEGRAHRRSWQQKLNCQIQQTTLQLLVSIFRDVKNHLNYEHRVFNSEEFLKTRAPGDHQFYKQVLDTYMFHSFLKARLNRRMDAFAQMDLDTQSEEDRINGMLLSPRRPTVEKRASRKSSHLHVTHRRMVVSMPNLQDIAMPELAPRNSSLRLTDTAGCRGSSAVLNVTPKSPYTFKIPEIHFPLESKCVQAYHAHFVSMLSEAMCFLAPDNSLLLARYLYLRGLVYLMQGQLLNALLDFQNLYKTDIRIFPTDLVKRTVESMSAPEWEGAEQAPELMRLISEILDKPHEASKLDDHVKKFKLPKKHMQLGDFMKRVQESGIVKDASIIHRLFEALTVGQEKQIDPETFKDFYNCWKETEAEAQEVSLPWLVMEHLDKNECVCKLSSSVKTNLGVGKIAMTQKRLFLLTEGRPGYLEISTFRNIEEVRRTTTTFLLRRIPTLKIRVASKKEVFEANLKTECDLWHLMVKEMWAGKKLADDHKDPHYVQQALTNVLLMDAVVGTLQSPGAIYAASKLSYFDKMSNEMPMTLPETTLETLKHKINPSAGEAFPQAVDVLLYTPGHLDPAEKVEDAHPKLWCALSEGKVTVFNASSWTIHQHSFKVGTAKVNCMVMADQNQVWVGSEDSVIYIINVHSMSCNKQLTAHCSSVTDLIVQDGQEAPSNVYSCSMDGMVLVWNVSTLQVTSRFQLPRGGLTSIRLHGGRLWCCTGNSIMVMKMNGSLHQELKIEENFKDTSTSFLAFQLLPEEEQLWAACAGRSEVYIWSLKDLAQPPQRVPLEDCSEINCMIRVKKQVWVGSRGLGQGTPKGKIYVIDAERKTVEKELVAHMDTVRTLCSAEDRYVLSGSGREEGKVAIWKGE
10 µM
  probe-labelled cysteine peptide fold change: 1.07
50 µM
  probe-labelled cysteine peptide fold change: 1.16

## DGLUCY_Q7Z3D6_316_GIGHLLCK (UniProt Q7Z3D6)
10 µM
  probe-labelled cysteine peptide fold change: -0.0414
50 µM
  probe-labelled cysteine peptide fold change: 0.0827

## DHX8_Q14562_1108_AICSGFFR (UniProt Q14562)
10 µM
  probe-labelled cysteine peptide fold change: -0.267
50 µM
  probe-labelled cysteine peptide fold change: 0.29

## COG1_Q8WTW3_625_LCQSLGELCPHLK (UniProt Q8WTW3)
10 µM
  probe-labelled cysteine peptide fold change: -0.144
50 µM
  probe-labelled cysteine peptide fold change: -0.347

## CSRP1_P21291_25_TVYFAEEVQCEGNSFHK (UniProt P21291)
10 µM
  probe-labelled cysteine peptide fold change: 2.29e-05
50 µM
  probe-labelled cysteine peptide fold change: -0.0826

## CPVL_Q9H3G5_320_CTEPEDQLYYVK (UniProt Q9H3G5)
10 µM
  probe-labelled cysteine peptide fold change: -0.128
50 µM
  probe-labelled cysteine peptide fold change: -0.131

## DCAF12_Q5T6F0_253_EDTNPDNCK (UniProt Q5T6F0)
Chain of UniProt Q5T6F0 (Q5T6F0 whole entry, looked up): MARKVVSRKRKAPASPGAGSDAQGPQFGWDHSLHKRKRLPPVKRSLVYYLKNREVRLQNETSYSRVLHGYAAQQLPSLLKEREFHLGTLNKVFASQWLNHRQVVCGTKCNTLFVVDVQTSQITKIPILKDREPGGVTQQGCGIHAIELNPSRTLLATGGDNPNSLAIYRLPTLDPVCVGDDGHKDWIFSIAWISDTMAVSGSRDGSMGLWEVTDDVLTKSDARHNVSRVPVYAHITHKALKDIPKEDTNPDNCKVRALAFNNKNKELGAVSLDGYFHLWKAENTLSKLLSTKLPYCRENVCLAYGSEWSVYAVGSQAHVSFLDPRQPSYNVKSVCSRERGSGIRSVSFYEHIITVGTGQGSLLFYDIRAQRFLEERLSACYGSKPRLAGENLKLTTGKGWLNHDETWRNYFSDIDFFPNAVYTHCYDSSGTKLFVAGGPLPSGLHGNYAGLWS
10 µM
  probe-labelled cysteine peptide fold change: -0.303
50 µM
  probe-labelled cysteine peptide fold change: -0.538

## CRYL1_Q9Y2S2_125_VILSSSTSCLMPSK (UniProt Q9Y2S2)
Chain of UniProt Q9Y2S2 (Q9Y2S2 whole entry, looked up): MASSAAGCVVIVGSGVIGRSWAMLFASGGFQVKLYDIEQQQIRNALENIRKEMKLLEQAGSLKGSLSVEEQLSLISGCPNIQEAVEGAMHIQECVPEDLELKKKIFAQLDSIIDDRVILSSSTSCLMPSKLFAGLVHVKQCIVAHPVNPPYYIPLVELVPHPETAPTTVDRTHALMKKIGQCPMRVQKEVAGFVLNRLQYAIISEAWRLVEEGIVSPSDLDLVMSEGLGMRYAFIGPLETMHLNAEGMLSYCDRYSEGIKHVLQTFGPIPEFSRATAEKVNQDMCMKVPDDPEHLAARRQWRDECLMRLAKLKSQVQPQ
10 µM
  probe-labelled cysteine peptide fold change: -0.0791
50 µM
  probe-labelled cysteine peptide fold change: -0.537

## DCAF6_Q58WW2_513_GIGSHCK (UniProt Q58WW2)
10 µM
  probe-labelled cysteine peptide fold change: -0.205
50 µM
  probe-labelled cysteine peptide fold change: -0.361

## DGKE_P52429_167_TVHDECMK (UniProt P52429)
Chain of UniProt P52429 (P52429 whole entry, looked up): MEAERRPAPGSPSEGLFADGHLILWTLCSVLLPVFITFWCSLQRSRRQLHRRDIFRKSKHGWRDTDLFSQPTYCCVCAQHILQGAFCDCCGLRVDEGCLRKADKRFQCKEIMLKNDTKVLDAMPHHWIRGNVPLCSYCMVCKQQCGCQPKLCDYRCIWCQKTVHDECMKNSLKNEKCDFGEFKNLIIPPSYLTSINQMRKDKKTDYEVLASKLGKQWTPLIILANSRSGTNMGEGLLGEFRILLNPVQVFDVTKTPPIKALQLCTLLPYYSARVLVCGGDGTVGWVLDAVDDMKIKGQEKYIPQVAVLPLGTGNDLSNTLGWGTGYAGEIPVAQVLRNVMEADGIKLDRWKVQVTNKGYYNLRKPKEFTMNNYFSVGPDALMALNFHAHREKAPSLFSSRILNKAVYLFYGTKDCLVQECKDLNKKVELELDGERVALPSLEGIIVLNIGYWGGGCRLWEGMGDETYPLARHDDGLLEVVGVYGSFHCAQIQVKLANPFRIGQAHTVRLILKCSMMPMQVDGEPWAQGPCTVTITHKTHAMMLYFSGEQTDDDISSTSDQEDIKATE
10 µM
  probe-labelled cysteine peptide fold change: -0.082
50 µM
  probe-labelled cysteine peptide fold change: -0.168

## DCP2_Q8IU60_391_KLQDNFETDAVYDLPSSSEDQLLEHAEGQPVACNGHCK (UniProt Q8IU60)
10 µM
  probe-labelled cysteine peptide fold change: -0.353
50 µM
  probe-labelled cysteine peptide fold change: -1.7

## DDX5_P17844_200_STCIYGGAPK (UniProt P17844)
10 µM
  probe-labelled cysteine peptide fold change: -0.0442
50 µM
  probe-labelled cysteine peptide fold change: -0.0153

## CTSZ_Q9UBR2_179_ECHAIR (UniProt Q9UBR2)
Chain of UniProt Q9UBR2 (Q9UBR2 whole entry, looked up): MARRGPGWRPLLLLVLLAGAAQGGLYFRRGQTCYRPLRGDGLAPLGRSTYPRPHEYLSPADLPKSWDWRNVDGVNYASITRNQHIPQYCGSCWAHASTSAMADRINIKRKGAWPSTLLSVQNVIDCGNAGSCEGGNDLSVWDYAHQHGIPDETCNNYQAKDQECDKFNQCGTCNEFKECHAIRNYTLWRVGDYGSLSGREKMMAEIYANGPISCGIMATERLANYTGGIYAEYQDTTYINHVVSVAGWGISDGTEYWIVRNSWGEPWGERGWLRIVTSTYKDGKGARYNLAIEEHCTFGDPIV
10 µM
  probe-labelled cysteine peptide fold change: 0.892
50 µM
  probe-labelled cysteine peptide fold change: 2.23

## DNAJB1_P25685_179_VSLEEIYSGCTK (UniProt P25685)
10 µM
  probe-labelled cysteine peptide fold change: -0.0218
50 µM
  probe-labelled cysteine peptide fold change: 0.255
